Assay [1] is described as follows: NCI Yeast Anticancer Drug Screen. Data for the rad50 strain (AID 155).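 Also: 0% = growth of vehicle-only cultures of the same strain.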 The following applies: S. cerevisiae rad50 strain growth inhibition, active compounds read high. An outline of the steps: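 Compounds were tested on a yeast strain with an engineered DNA damage repair alteration; the reported value is growth inhibition normalised to vehicle treatment.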
Assay [2] in a line: NCI Yeast Anticancer Drug Screen. Data for the mec2-1 strain (AID 157). Particulars: S. cerevisiae mec2-1 strain, active compounds read high. Put shortly: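 Each compound was tested on mec2-1 yeast, a strain altered in DNA damage repair or cell cycle control. Growth inhibition is reported relative to vehicle.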
Assay [3] in a line: NCI Yeast Anticancer Drug Screen. Data for the sgs1 mgt1 strain (AID 161).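 Also: 0% = growth of cultures given vehicle only.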 The following applies: S. cerevisiae sgs1 mgt1 strain, active compounds read high. Put shortly: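 Test agents were incubated with a DNA-repair-mutant yeast strain. Growth was then read and compared against vehicle-treated controls.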
Assay [4] is described as follows: NCI Yeast Anticancer Drug Screen. Data for the cln2 rad14 strain (AID 165).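 Also: 0% = growth equal to vehicle treated cultures.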 Particulars: S. cerevisiae cln2 rad14 strain, active compounds read high. An outline of the steps:
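Test compounds were added to cln2 rad14 yeast cultures; inhibition of growth was then determined by comparison with vehicle treatment.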

Assay [5] is described as follows: NCI Yeast Anticancer Drug Screen. Data for the bub3 strain (AID 167). The following applies: S. cerevisiae bub3 mutant strain, active compounds read high. Put shortly: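 Growth of a checkpoint-deficient yeast mutant is measured after compound exposure. Values represent inhibition relative to vehicle.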
Assay [6] can be described thus: NCI Yeast Anticancer Drug Screen. Data for the mlh1 rad18 strain (AID 175). The following applies: S. cerevisiae mlh1 rad18 strain growth inhibition, active compounds read high. An outline of the steps: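 Inhibition values reflect reduced growth of mutant yeast versus vehicle-treated controls following compound exposure; the mutations affect DNA damage repair.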
Where [7] appears, read: at 5.0 µM (retest, dose inferred, filed as 0.5).
[8] abbreviates: at 50.0 µM (retest, dose inferred, filed as 5.0).

The panel holds about 79,000 compounds, 15% with a hit somewhere; the sample as a whole holds those more often. Values without a mark were called inactive. The source made the active and inactive calls. Rule as the data show it: active = growth inhibition above about 70%; inactive = the rest.

As to `CCC[CH2][Sn]1([CH2]CCC)[O]C(=O)c2cccc(OC)c2[O]1`, the growth inhibition is 93% (active) in assay [1] (setting [7]); 99% (active) in assay [1] (setting [8]); 97.8% (active) in assay [1] (at 50.0 µM); 95% (active) in assay [2] (setting [7]); 99% (active) in assay [2] (setting [8]); 98% (active) in assay [2] (at 50.0 µM). Also, the growth inhibition in assay [3] (setting [7]) was 93% (active); in assay [3] (setting [8]), 98% (active); in assay [3] (at 50.0 µM), 99.2% (active); in assay [4] (setting [7]), 93% (active); in assay [4] (setting [8]), 98% (active); in assay [4] (at 50.0 µM), 98.4% (active). The growth inhibition was 94% (active) in assay [5] (setting [7]); 97% (active) in assay [5] (setting [8]); 98.4% (active) in assay [5] (at 50.0 µM); 88% (active) in assay [6] (setting [7]); 98% (active) in assay [6] (setting [8]); 98.9% (active) in assay [6] (at 50.0 µM).
Take `O=[N+]([O-])O.[In]`: the growth inhibition was 9% in assay [1] (setting [7]); 49% in assay [1] (setting [8]); 11.6% in assay [1] (at 50.0 µM); 17% in assay [2] (setting [7]); 53% in assay [2] (setting [8]); 44.2% in assay [2] (at 50.0 µM). Moreover, the growth inhibition was 6% in assay [3] (setting [7]); 43% in assay [3] (setting [8]); 50.3% in assay [3] (at 50.0 µM); 3% in assay [4] (setting [7]); 22% in assay [4] (setting [8]); -24.1% in assay [4] (at 50.0 µM). Moreover, the growth inhibition in assay [5] (setting [7]) was 11%; in assay [5] (setting [8]), 58%; in assay [5] (at 50.0 µM), -1.85%; in assay [6] (setting [7]), 13%; in assay [6] (setting [8]) it was 55%; in assay [6] (at 50.0 µM) it was 65.3%.
`COc1cc(/C=C/[N+](=O)[O-])c(OC)cc1Br`: the growth inhibition is 44% in assay [1] (setting [7]); 58% in assay [1] (setting [8]); 59.9% in assay [1] (at 50.0 µM); 27% in assay [2] (setting [7]); 45% in assay [2] (setting [8]); 83.3% (active) in assay [2] (at 50.0 µM). Moreover, the growth inhibition in assay [3] (setting [7]) is 15%; in assay [3] (setting [8]), 87% (active); in assay [3] (at 50.0 µM) it was 87% (active); in assay [4] (setting [7]), 37%; in assay [4] (setting [8]), 25%; in assay [4] (at 50.0 µM), 73% (active). The growth inhibition was 24% in assay [5] (setting [7]); 75% (active) in assay [5] (setting [8]); 88.2% (active) in assay [5] (at 50.0 µM); 38% in assay [6] (setting [7]); 40% in assay [6] (setting [8]); 89.2% (active) in assay [6] (at 50.0 µM).
For the compound `N#C[S-].[La+3].c1cnc2c(c1)ccc1cccnc12.c1cnc2c(c1)ccc1cccnc12.c1cnc2c(c1)ccc1cccnc12`, the growth inhibition is 97% (active) in assay [1] (setting [7]); 98% (active) in assay [1] (setting [8]); 91.9% (active) in assay [1] (at 50.0 µM); 99% (active) in assay [2] (setting [7]); 99% (active) in assay [2] (setting [8]); 94.4% (active) in assay [2] (at 50.0 µM). For the same compound, the growth inhibition in assay [3] (setting [7]) is 99% (active); in assay [3] (setting [8]), 99% (active); in assay [3] (at 50.0 µM), 93.5% (active); in assay [4] (setting [7]), 95% (active); in assay [4] (setting [8]), 98% (active); in assay [4] (at 50.0 µM) it was 92.7% (active). Besides, the growth inhibition in assay [5] (setting [7]) was 99% (active); in assay [5] (setting [8]) it was 99% (active); in assay [5] (at 50.0 µM) it was 92.1% (active); in assay [6] (setting [7]), 98% (active); in assay [6] (setting [8]), 98% (active); in assay [6] (at 50.0 µM), 91.3% (active).
As to `CC(Cl)CN1COc2c3c(c4ccccc4c2C1)CN(CC(C)Cl)CO3` (stereo not given), the growth inhibition in assay [1] (setting [7]) was 0%; in assay [1] (setting [8]), 98% (active); in assay [1] (at 50.0 µM), 83.7% (active); in assay [2] (setting [7]), 2%; in assay [2] (setting [8]), 99% (active); in assay [2] (at 50.0 µM), 68.8%. For the same compound, the growth inhibition is -3% in assay [3] (setting [7]); 99% (active) in assay [3] (setting [8]); 82.8% (active) in assay [3] (at 50.0 µM); 0% in assay [4] (setting [7]); 95% (active) in assay [4] (setting [8]); 77.5% (active) in assay [4] (at 50.0 µM). In addition, the growth inhibition in assay [5] (setting [7]) was 0%; in assay [5] (setting [8]), 98% (active); in assay [5] (at 50.0 µM) it was 66.4%; in assay [6] (setting [7]) it was 0%; in assay [6] (setting [8]), 97% (active); in assay [6] (at 50.0 µM), 81.8% (active).
For `O=[N+]([O-])/C=C\c1ccccc1`, the growth inhibition in assay [1] (setting [7]) was 65%; in assay [1] (setting [8]), 99% (active); in assay [1] (at 50.0 µM), 92.8% (active); in assay [2] (setting [7]), 17%; in assay [2] (setting [8]) it was 99% (active); in assay [2] (at 50.0 µM), 95.2% (active). Further, the growth inhibition is 20% in assay [3] (setting [7]); 99% (active) in assay [3] (setting [8]); 91.8% (active) in assay [3] (at 50.0 µM); 14% in assay [4] (setting [7]); 99% (active) in assay [4] (setting [8]); 82.7% (active) in assay [4] (at 50.0 µM). Further, the growth inhibition in assay [5] (setting [7]) was 39%; in assay [5] (setting [8]) it was 99% (active); in assay [5] (at 50.0 µM), 97% (active); in assay [6] (setting [7]) it was 26%; in assay [6] (setting [8]) it was 99% (active); in assay [6] (at 50.0 µM) it was 79% (active).
With `COc1ccccc1[As]=[As]c1ccccc1OC` (stereo not given), the growth inhibition in assay [1] (setting [7]) is 30%; in assay [1] (setting [8]), 99% (active); in assay [1] (at 50.0 µM), 99.5% (active); in assay [2] (setting [7]), 20%; in assay [2] (setting [8]), 99% (active); in assay [2] (at 50.0 µM), 99.5% (active). In addition, the growth inhibition in assay [3] (setting [7]) is 48%; in assay [3] (setting [8]), 99% (active); in assay [3] (at 50.0 µM), 99.4% (active); in assay [4] (setting [7]), 34%; in assay [4] (setting [8]), 99% (active); in assay [4] (at 50.0 µM), 98.3% (active). Further, the growth inhibition in assay [5] (setting [7]) was 85% (active); in assay [5] (setting [8]), 99% (active); in assay [5] (at 50.0 µM) it was 99.3% (active); in assay [6] (setting [7]), 75% (active); in assay [6] (setting [8]) it was 99% (active); in assay [6] (at 50.0 µM), 99.3% (active).
For `CCC[CH2][Sn]1([CH2]CCC)[O]CC(CN2CCCCC2)[O]1` (stereo not given), the growth inhibition in assay [1] (setting [7]) was 25%; in assay [1] (setting [8]), 94% (active); in assay [1] (at 50.0 µM), 82.7% (active); in assay [2] (setting [7]), 20%; in assay [2] (setting [8]), 95% (active); in assay [2] (at 50.0 µM), 85.4% (active). Further, the growth inhibition in assay [3] (setting [7]) is 32%; in assay [3] (setting [8]), 95% (active); in assay [3] (at 50.0 µM), 82.8% (active); in assay [4] (setting [7]), 22%; in assay [4] (setting [8]) it was 91% (active); in assay [4] (at 50.0 µM), 78.5% (active). Also, the growth inhibition is 34% in assay [5] (setting [7]); 96% (active) in assay [5] (setting [8]); 88% (active) in assay [5] (at 50.0 µM); 30% in assay [6] (setting [7]); 96% (active) in assay [6] (setting [8]); 87% (active) in assay [6] (at 50.0 µM).
Consider `CC(=O)C(CN(CC(C)C)CC(C)C)C(c1ccccc1)c1c(O)c2ccccc2oc1=O` (stereo not given), for which the growth inhibition was 0% in assay [1] (setting [7]); 0% in assay [1] (setting [8]); 80.1% (active) in assay [1] (at 50.0 µM); -12% in assay [2] (setting [7]); -12% in assay [2] (setting [8]); 73.7% (active) in assay [2] (at 50.0 µM). For the same compound, the growth inhibition in assay [3] (setting [7]) is -2%; in assay [3] (setting [8]), -2%; in assay [3] (at 50.0 µM) it was 85% (active); in assay [4] (setting [7]), -10%; in assay [4] (setting [8]), -10%; in assay [4] (at 50.0 µM), 83.2% (active). In addition, the growth inhibition is -1% in assay [5] (setting [7]); -1% in assay [5] (setting [8]); 78.8% (active) in assay [5] (at 50.0 µM); 7% in assay [6] (setting [7]); 7% in assay [6] (setting [8]); 81.9% (active) in assay [6] (at 50.0 µM).
Turning to `Cc1ccc2c(C)c3ccc4ccccc4c3c[n+]2c1`, the growth inhibition in assay [1] (setting [7]) is 74% (active); in assay [1] (setting [8]), 94% (active); in assay [1] (at 50.0 µM), 71.2% (active); in assay [2] (setting [7]) it was 65%; in assay [2] (setting [8]), 89% (active); in assay [2] (at 50.0 µM) it was 83.5% (active). For the same compound, the growth inhibition in assay [3] (setting [7]) was 87% (active); in assay [3] (setting [8]) it was 95% (active); in assay [3] (at 50.0 µM), 85.2% (active); in assay [4] (setting [7]), 51%; in assay [4] (setting [8]) it was 71% (active); in assay [4] (at 50.0 µM) it was 52.6%. For the same compound, the growth inhibition in assay [5] (setting [7]) is 69%; in assay [5] (setting [8]) it was 88% (active); in assay [5] (at 50.0 µM), 86.5% (active); in assay [6] (setting [7]), 52%; in assay [6] (setting [8]) it was 88% (active); in assay [6] (at 50.0 µM) it was 72.5% (active).
